Rows were chosen to be rich in hits. Some 2.5% of all compounds tested hit in one or more screens of this group.
Cruzain noTriton: inhibitors of Trypanosoma cruzi cruzain without detergent; P25779; Potency, µM, for inactives: max response, negative = inhibition, hits mostly inhibitors; hit rate 2.3% among 200,000; purified cruzain, Z-FR-AMC fluorescence, no detergent; AID 1476;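 note: plate controls were enzyme without inhibitor for no effect and buffer without enzyme for full effect; nearly all actives have a fitted effect of over 40% in size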
Target sequence (P25779 123-467 limits assumed): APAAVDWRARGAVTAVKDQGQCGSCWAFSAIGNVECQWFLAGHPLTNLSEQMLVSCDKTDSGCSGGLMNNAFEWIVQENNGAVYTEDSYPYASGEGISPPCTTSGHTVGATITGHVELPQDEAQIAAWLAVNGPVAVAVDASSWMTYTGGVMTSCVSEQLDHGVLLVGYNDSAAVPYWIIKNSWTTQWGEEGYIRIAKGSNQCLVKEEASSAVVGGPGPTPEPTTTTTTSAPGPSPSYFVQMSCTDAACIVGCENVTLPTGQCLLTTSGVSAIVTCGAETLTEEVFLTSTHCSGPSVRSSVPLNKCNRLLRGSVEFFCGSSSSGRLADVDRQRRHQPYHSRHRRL
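Detergent-free condition (0.00005% Triton X-100) in acetate buffer pH 5.5 with DTT. 1.5 nM enzyme and compound were pre-mixed 15 min, then 2 uM Z-FR-AMC substrate added; reaction progress from fluorescence change between first and third reads (60 s).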
Cruzain inh Det: cruzain (T. cruzi) inhibition with detergent; purified cruzain, Z-FR-AMC fluorescence, 0.01% Triton; P25779; hit rate 0.43% among 200,000; Potency, µM, for inactives: max response, negative = inhibition, actives largely listed as inhibitors; AID 1478;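 note: plate controls were neutral wells for no effect and buffer without enzyme for full effect; nearly all actives have a fitted effect of over 40% in size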
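Steps: dispense cruzain (1.5 nM final) in acetate buffer pH 5.5 with DTT and 0.01% Triton X-100; pin-transfer compounds; incubate 15 min RT; add Z-FR-AMC (2 uM final); read fluorescence every 30 s, using the 60 s intensity change.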
Starred values were filed as active, the others as inactive; ! = not confirmed by another sample. Calls come from the whole dose curve; as a rule, active = well fitted curve in the direction sought with a large enough effect; inconclusive = small, poorly fitted or top-dose-only effect, or another doubt; inactive = no such curve, though single readings can be large; an effect the other way counts as inactive or inconclusive. Potency is the fitted concentration of half-maximal effect.

What do the screens show for `CC(C)CCNC(=O)[C@H](CC(C)C)NC(=O)[C@H]1O[C@@H]1C(=O)O`?
Cruzain noTriton: 0.1µM*; Cruzain inh Det: 0.1µM*

What do the screens show for `Cc1ccc(NC(=O)c2cccc(NC(=O)/C=C/c3ccco3)c2)cc1C`?
Cruzain noTriton: -9.9%; Cruzain inh Det: -9.0%

What do the screens show for `COc1cccc(OC)c1C(=O)NC(=S)Nc1ccc2c(c1)Cc1ccccc1-2`?
Cruzain noTriton: 15.8µM*; Cruzain inh Det: -23.6%

Results for O=C(Cc1cccs1)N/N=C/C(Br)=C/c1ccccc1 ?
Cruzain noTriton: 15.8µM*; Cruzain inh Det: 1.3%

Results for O=[N+]([O-])c1cccc2ccc(/C=C/c3ccc(Cl)cc3)nc12 ?
Cruzain noTriton: 10µM*; Cruzain inh Det: -4.7%

Results for N=C(N)SCCc1ccncc1 ?
Cruzain noTriton: 3.3%; Cruzain inh Det: -1.5%

What do the screens show for `COc1cc(NS(=O)(=O)c2ccc(NC(=O)C(C)Oc3ccc(Cl)cc3Cl)cc2)nc(OC)n1` (stereo unspecified)?
Cruzain noTriton: 15.6%; Cruzain inh Det: -19.1%

How did O=C(CCN1C(=O)/C(=C/C=C/c2ccccc2)SC1=S)Nc1cccnc1 do in these assays?
Cruzain noTriton: inconclusive; Cruzain inh Det: -3.9%

Results for COc1ccc(CNc2ncnc3onc(-c4ccc(F)cc4)c23)cc1 ?
Cruzain noTriton: 11.8%; Cruzain inh Det: -4.7%

How did COCC(C)NC(=O)C1=CC(c2ccc3c(c2)OCO3)=NS(=O)(=O)N1C (stereo unspecified) do in these assays?
Cruzain noTriton: -6.3%; Cruzain inh Det: -8.5%

What do the screens show for `COc1ccc(CNC(=O)CCc2c(C)c3cc4c(C)coc4cc3oc2=O)cc1`?
Cruzain noTriton: 0.9%; Cruzain inh Det: -8.5%

What do the screens show for `COCCN1C=C(C(=O)OC)C(c2cc(Br)c(OC)c(OC)c2)C(C(=O)OC)=C1`?
Cruzain noTriton: inconclusive; Cruzain inh Det: 22.4µM*

Results for COCCn1c(C)cc(C(=O)COC(=O)CNC(=O)c2ccccc2)c1C ?
Cruzain noTriton: -29.6%; Cruzain inh Det: inconclusive

What do the screens show for `Cc1nc(NCc2ccccc2)c2nc(-c3ccccc3)n(CCN3CCCC3)c2n1`?
Cruzain noTriton: -5.2%; Cruzain inh Det: 2.2%

What do the screens show for `Cc1onc(-c2c(F)cccc2Cl)c1C(=O)Nc1sc2c(c1C(N)=O)CCC2`?
Cruzain noTriton: inconclusive; Cruzain inh Det: -15.3%

What do the screens show for `COC(=O)CC[C@@H](C)[C@H]1CC[C@H]2[C@@H]3CC[C@@H]4C[C@H](O)CC[C@]4(C)[C@H]3C[C@H](O)[C@]12C`?
Cruzain noTriton: inconclusive; Cruzain inh Det: -6.1%

Results for Nc1c(C(=O)Nc2ccccc2Cl)c2ccccn2c1C(=O)c1ccccc1 ?
Cruzain noTriton: -6.2%; Cruzain inh Det: -2.5%

What do the screens show for `COc1ccc2c3c([nH]c2c1)C(C)=NCC3`?
Cruzain noTriton: 10µM*!; Cruzain inh Det: -3.3%

How did CC(=O)Nc1ccc(-c2cc(-c3ccccc3)nc(-c3ccccc3)n2)cc1 do in these assays?
Cruzain noTriton: inconclusive; Cruzain inh Det: -2.5%

What do the screens show for `Cc1ccc(NC(=O)CSc2nnc([C@@H](N)Cc3c[nH]c4ccccc34)o2)c(C)c1`?
Cruzain noTriton: 15.8µM*; Cruzain inh Det: 17.8µM*

How did CCc1ccc2occ(CC(=O)Nc3ccc(C)c(C)c3)c2c1 do in these assays?
Cruzain noTriton: -19.9%; Cruzain inh Det: -9.8%

How did O=C(CSc1nc2ccccc2[nH]1)Nc1ccc(F)c(F)c1 do in these assays?
Cruzain noTriton: 25.1µM*; Cruzain inh Det: -28.7%

How did COc1ccccc1CCNC(=O)c1ccc2c(c1)c(C)c(C)n2Cc1ccc(Cl)cc1 do in these assays?
Cruzain noTriton: 12.6µM*; Cruzain inh Det: 3.0%

What do the screens show for `Cc1ccc(N=CC2=C(O)CC(c3ccco3)CC2=O)cc1` (stereo unspecified)?
Cruzain noTriton: 4.7%; Cruzain inh Det: -3.8%

Results for CC(=O)c1cccc(NC(=O)c2cccn2-c2nnc(N3CCCCC3)s2)c1 ?
Cruzain noTriton: -6.8%; Cruzain inh Det: -0.7%

How did CC(C)CC(=O)Nc1ccc(C(=O)OCc2cc(=O)n3nc(C(C)C)sc3n2)cc1 do in these assays?
Cruzain noTriton: -3.7%; Cruzain inh Det: 7.2%

Results for O=C(Nc1ccc2oc(-c3cccc4ccccc34)nc2c1)c1ncn[nH]1 ?
Cruzain noTriton: inconclusive; Cruzain inh Det: -2.7%

What do the screens show for `CC(=O)NCCc1nc2ccccc2n1Cc1ccc(C)cc1`?
Cruzain noTriton: -1.3%; Cruzain inh Det: 1.2%

How did COc1cccc(C(=O)NC2=NCCS2)c1 do in these assays?
Cruzain noTriton: -5.0%; Cruzain inh Det: 0.3%

Results for Cc1ccc(C)c(NC(=O)c2cc(S(=O)(=O)N3CCN(c4cccc(Cl)c4)CC3)ccc2F)c1 ?
Cruzain noTriton: 7.94µM*; Cruzain inh Det: 1.1%

What do the screens show for `CC(C)C(NS(=O)(=O)c1c(Cl)cccc1Cl)C(=O)OCC(=O)c1c[nH]c2ccccc12` (stereo unspecified)?
Cruzain noTriton: 31.6µM*; Cruzain inh Det: -11.1%

How did Cn1cccc1C(=O)N1CCC2(CC1)CCN(C(c1ccccc1)c1ccccc1)CC2 do in these assays?
Cruzain noTriton: 2.8%; Cruzain inh Det: -2.4%

Results for O=[N+]([O-])c1cccc2ccc(/C=C/c3ccc(C(F)(F)F)cc3)nc12 ?
Cruzain noTriton: -3.8%; Cruzain inh Det: -9.8%

Results for O=C1CC(N2C(=O)/C(=C/C=C/c3ccccc3)SC2=S)C(=O)N1c1ccccc1 (stereo unspecified) ?
Cruzain noTriton: 15.8µM*; Cruzain inh Det: -5.9%

What do the screens show for `Cc1cc(C)c(-c2csc(-c3cc4ccccc4oc3=O)n2)cc1C`?
Cruzain noTriton: 5.2%; Cruzain inh Det: -0.2%

How did Cc1cc(=O)oc2cc(OCc3ccc(C(=O)N4CCN(c5ccc([N+](=O)[O-])cc5)CC4)cc3)ccc12 do in these assays?
Cruzain noTriton: 12.6µM*; Cruzain inh Det: -5.3%

Results for COc1ccc(-c2cn(/N=C/c3ccc(Cl)cc3Cl)c(N)n2)cc1 ?
Cruzain noTriton: 7.94µM*; Cruzain inh Det: -21.4%

How did CCC(=O)Nc1ccc(-c2cc(-c3ccccc3)nc(-c3ccc(NC(=O)CC)cc3)n2)cc1 do in these assays?
Cruzain noTriton: 5.1%; Cruzain inh Det: 4.5%

How did CCCCC[C@H](O)/C=C/C=C/C=C/[C@@H](O)C/C=C\CCCC(=O)O do in these assays?
Cruzain noTriton: -16.2%; Cruzain inh Det: 4.5%

Results for CCn1c2ccccc2c2cc(/C=N/n3c(C)nnc3C)ccc21 ?
Cruzain noTriton: inconclusive; Cruzain inh Det: -16.3%

Results for CC(=O)c1c(N2CCCC2)[nH]c(-c2ccccc2)nc1=S ?
Cruzain noTriton: -6.4%; Cruzain inh Det: 3.1%

How did COc1cc(CCNC(=O)c2ccc3c(c2)c(C)c(C)n3Cc2cccc(C)c2)cc(OC)c1OC do in these assays?
Cruzain noTriton: -7.6%; Cruzain inh Det: -1.0%

How did Clc1ccccc1CNCCCSc1nnnn1-c1ccccc1 do in these assays?
Cruzain noTriton: -7.6%; Cruzain inh Det: -1.2%

How did Cc1ccc(C2CC(c3cccs3)=NN2C(=O)c2ccc(Br)o2)cc1 (stereo unspecified) do in these assays?
Cruzain noTriton: 7.94µM*; Cruzain inh Det: -9.4%

Results for COc1cc(NC(=O)c2cc(-c3ccco3)on2)c(OC)cc1Cl ?
Cruzain noTriton: 10µM*; Cruzain inh Det: 4.5%
